# Measurements reported in the supplement of paper PMC11001985.
# A number with no mark means an inactive call.
# Compound: C#CCNC(=O)CCSSCCC(=O)NCCc1ccc(C=O)c(C=O)c1
# Assay: lysine labeling ratio R10:1 (500 µM / 50 µM probe), SILAC-ABPP in living cells; higher = lower intrinsic lysine reactivity toward the probe, active = 2 or less
# Conditions: HeLa; probe concentrations 500 vs 50 µM
# Description: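 Living HeLa cells (SILAC light/heavy) in PBS at room temperature were labeled with 50 µM versus 500 µM of the lysine-reactive, reductant-cleavable probe OPA-S-S-alkyne (SILAC labeling time not stated). Probe-modified peptides were CuAAC-biotinylated, captured on neutravidin and eluted with DTT/IAA, then quantified by LC-MS/MS. R = median peptide ratio per lysine (500/50 µM), combined over 3 forward and 3 reverse SILAC replicates. Ratios are capped at 20; R < 2 = hyper-reactive.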
# Chain of UniProt P21333 (P21333 whole entry): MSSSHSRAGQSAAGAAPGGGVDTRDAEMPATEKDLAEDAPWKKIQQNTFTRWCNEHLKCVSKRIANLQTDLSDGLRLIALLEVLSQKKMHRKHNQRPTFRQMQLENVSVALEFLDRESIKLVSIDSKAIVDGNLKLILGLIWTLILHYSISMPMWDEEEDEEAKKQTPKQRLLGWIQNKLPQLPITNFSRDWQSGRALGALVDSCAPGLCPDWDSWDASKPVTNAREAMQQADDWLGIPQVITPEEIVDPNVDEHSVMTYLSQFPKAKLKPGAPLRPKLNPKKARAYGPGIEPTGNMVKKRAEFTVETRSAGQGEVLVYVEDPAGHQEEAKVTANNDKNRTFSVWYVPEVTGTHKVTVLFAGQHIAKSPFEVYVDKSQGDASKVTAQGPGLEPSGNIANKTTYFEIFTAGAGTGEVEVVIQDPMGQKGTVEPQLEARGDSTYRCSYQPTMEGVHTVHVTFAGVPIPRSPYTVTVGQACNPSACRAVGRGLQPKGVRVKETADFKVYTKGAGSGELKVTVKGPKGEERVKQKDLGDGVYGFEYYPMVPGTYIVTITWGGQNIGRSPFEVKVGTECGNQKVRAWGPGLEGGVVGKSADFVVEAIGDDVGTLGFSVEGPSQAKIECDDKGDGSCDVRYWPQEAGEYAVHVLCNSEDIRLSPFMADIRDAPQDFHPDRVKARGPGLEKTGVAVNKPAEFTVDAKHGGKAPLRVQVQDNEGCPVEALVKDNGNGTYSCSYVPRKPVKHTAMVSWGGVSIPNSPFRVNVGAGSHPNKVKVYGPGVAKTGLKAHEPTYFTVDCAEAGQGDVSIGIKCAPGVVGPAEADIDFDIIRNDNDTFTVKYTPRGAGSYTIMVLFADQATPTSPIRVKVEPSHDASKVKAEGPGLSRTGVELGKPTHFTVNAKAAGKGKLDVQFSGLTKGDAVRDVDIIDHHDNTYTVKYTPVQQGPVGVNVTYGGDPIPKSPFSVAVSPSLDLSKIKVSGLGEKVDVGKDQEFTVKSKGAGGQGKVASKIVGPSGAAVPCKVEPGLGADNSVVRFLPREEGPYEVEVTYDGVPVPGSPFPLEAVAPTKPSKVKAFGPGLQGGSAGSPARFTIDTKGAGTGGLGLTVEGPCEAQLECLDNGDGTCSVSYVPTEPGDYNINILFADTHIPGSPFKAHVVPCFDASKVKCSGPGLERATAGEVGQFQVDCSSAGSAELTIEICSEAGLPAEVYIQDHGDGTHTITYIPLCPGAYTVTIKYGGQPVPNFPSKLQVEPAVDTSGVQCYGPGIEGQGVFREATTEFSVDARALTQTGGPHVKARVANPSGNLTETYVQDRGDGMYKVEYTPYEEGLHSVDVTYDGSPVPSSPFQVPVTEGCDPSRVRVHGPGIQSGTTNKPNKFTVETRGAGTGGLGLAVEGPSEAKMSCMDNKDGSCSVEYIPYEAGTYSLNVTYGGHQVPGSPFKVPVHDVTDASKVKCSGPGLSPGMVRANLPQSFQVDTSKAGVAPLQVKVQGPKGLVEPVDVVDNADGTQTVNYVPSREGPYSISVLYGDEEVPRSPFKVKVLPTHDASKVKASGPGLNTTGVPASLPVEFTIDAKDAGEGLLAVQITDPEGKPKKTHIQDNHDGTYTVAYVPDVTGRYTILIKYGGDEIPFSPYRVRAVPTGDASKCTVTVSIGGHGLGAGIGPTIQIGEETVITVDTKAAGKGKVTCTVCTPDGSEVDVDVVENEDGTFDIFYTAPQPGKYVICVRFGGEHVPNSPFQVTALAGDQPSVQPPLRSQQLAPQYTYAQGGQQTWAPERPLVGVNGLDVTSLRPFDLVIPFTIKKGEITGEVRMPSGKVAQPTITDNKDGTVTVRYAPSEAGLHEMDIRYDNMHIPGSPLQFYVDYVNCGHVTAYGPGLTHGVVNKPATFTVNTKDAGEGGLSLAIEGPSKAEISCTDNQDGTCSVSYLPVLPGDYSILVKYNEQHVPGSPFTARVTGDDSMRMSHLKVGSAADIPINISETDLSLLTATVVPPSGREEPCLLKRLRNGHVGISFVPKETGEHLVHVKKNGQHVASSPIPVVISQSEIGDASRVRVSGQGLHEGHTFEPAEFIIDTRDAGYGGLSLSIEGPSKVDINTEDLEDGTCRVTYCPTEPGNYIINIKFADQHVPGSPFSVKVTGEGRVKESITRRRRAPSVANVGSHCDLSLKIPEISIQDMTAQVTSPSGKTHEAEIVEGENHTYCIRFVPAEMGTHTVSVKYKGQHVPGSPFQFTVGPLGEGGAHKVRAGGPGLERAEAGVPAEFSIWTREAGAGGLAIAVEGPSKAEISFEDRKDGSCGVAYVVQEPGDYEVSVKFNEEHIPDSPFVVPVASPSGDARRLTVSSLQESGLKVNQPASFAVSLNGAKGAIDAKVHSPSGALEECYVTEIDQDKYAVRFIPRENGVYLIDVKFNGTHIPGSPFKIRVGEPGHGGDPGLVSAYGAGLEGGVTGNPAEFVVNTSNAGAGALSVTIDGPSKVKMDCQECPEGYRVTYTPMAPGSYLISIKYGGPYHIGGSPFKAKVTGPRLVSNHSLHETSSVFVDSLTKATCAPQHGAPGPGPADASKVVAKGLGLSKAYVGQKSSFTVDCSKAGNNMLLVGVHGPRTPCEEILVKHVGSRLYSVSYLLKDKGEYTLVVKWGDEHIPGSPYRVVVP
# Chain of UniProt P05556 (P05556 whole entry): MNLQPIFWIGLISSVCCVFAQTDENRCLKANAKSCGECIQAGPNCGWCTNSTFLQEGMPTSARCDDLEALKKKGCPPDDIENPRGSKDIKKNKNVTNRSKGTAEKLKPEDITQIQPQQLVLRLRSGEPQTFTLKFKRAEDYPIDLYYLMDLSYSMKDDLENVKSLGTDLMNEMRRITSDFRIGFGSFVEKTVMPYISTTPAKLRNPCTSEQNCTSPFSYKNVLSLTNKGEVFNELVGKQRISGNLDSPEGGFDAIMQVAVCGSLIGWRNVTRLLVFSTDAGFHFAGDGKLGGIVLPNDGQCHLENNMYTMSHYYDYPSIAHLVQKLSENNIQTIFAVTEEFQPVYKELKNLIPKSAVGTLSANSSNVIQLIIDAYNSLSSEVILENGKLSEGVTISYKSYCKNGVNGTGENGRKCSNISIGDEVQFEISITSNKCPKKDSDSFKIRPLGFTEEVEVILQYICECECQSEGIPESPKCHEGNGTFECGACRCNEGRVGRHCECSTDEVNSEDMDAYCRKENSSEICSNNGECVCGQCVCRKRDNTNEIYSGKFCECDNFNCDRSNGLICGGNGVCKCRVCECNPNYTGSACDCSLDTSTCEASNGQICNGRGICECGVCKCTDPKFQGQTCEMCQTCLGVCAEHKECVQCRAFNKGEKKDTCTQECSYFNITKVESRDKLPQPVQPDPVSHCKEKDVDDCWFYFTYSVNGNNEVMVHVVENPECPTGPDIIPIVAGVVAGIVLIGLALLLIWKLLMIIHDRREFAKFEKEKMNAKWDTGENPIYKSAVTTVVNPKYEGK
# Chain of UniProt P78371 (P78371 whole entry): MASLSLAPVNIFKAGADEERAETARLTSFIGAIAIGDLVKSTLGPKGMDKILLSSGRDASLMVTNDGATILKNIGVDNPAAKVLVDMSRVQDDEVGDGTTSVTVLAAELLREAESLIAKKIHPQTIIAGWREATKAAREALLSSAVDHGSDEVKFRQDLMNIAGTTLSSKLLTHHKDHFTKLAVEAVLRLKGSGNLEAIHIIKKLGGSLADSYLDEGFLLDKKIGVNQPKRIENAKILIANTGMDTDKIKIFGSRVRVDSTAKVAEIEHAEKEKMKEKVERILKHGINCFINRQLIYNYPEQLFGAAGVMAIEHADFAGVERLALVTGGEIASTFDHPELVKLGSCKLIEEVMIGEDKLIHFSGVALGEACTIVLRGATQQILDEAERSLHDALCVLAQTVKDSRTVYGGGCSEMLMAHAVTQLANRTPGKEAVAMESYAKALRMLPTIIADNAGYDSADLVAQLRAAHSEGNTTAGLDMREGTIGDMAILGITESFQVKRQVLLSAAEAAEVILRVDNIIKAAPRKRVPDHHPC
# Chain of UniProt O14786 (O14786 whole entry): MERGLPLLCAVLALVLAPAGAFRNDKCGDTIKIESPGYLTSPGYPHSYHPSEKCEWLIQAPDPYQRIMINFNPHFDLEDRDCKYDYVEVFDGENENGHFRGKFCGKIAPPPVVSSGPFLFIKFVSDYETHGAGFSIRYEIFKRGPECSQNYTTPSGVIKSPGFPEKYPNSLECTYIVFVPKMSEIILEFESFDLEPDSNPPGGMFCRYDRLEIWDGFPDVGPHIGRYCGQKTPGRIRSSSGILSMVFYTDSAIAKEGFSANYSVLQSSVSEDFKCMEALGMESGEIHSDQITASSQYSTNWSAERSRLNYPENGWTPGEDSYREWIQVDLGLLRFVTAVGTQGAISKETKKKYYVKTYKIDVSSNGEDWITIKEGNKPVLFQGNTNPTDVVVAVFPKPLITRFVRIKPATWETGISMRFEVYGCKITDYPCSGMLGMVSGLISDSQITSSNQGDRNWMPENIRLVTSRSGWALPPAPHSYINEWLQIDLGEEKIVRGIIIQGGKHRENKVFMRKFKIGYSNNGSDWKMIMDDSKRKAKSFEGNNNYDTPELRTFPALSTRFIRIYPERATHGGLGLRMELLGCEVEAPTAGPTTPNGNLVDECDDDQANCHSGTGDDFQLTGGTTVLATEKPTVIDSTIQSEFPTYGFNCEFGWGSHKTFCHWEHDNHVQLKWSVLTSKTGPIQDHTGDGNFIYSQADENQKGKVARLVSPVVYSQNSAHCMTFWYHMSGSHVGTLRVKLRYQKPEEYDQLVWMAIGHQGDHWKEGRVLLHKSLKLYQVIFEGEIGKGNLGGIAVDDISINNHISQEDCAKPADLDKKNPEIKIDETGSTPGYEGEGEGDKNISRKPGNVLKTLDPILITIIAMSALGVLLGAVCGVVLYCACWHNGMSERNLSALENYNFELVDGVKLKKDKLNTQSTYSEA
# Chain of UniProt P31949 (P31949 whole entry): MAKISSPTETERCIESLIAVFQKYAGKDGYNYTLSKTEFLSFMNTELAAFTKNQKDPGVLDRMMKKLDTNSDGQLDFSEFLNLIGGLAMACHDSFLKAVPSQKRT
row,Target,lysine labeling ratio R10:1
1,CDCP1 (lysine site: K369) (UniProt Q9H5V8),2.97
2,SCARB2 (lysine site: K129) (UniProt Q14108),5.93
3,EPHB4 (lysine site: K486) (UniProt P54760),4.21
4,CCT2 (lysine site: K135) (UniProt P78371),2.8
5,CCT2 (lysine site: K441) (UniProt P78371),1.98 (active)
6,UniProt P02768 (lysine site: K438),10
7,ITGAV (lysine site: K165) (UniProt P06756),10.3
8,FRAS1 (lysine site: K263) (UniProt Q86XX4),1.46 (active)
9,KRAS (lysine site: K128) (UniProt P01116),1.02 (active)
10,HNRNPA2B1 (lysine site: K120) (UniProt P22626),5.33
11,RPS19 (lysine site: K122) (UniProt P39019),4.72
12,UniProt O95084 (lysine site: K331),4.02
13,CKB (lysine site: K313) (UniProt P12277),1.31 (active)
14,UniProt Q15149 (lysine site: K4173),1.95 (active)
15,UniProt Q15149 (lysine site: K3027),2.74
16,CORO1C (lysine site: K329) (UniProt Q9ULV4),1.19 (active)
17,PRDX5 (lysine site: K142) (UniProt P30044),1.62 (active)
18,CLPTM1 (lysine site: K224) (UniProt O96005),1.69 (active)
19,FLNA (lysine site: K2000) (UniProt P21333),1.14 (active)
20,ITGA1 (lysine site: K711) (UniProt P56199),3.16

row,Target,lysine labeling ratio R10:1
1,UniProt P25705 (lysine site: K132),1.76 (active)
2,FLNA (lysine site: K2387) (UniProt P21333),11.9
3,MYH9 (lysine site: K1862) (UniProt P35579),2.81
4,UniProt Q00341 (lysine site: K1066),6.11
5,NRP1 (lysine site: K534) (UniProt O14786),2.17
6,FN1 (lysine site: K2354) (UniProt P02751),6.78
7,SPTAN1 (lysine site: K250) (UniProt Q13813),1.09 (active)
8,ITGB1 (lysine site: K136) (UniProt P05556),1.75 (active)
9,S100A11 (lysine site: K55) (UniProt P31949),1.54 (active)
10,HEXB (lysine site: K517) (UniProt P07686),2.41
11,ITGB1 (lysine site: K202) (UniProt P05556),4.2
12,GPC1 (lysine site: K358) (UniProt P35052),1.32 (active)
13,GALNT2 (lysine site: K363) (UniProt Q10471),3.95
14,RPL5 (lysine site: K188) (UniProt P46777),4.22
15,EIF3H (lysine site: K274) (UniProt O15372),1.92 (active)
16,DIABLO (lysine site: K219) (UniProt Q9NR28),1.92 (active)
17,ATP6V0D1 (lysine site: K288) (UniProt P61421),1.76 (active)
18,PFN1 (lysine site: K70) (UniProt P07737),2.2
19,HDGF (lysine site: K197) (UniProt P51858),2.54
20,UniProt P62269 (lysine site: K47),1.41 (active)
